Data taken from PubChem BioAssay AID1159580 (chemical genetic matrix, 2015).
Several values for one entry are separate records, joined by “and”; a condition that tells them apart may be missing. Equal entries are not always repeated. Screen size: about 5,500 compounds; about 2,000 (36%) were called active. Another 18% or so got no clear call; they are omitted. Rule as the data show it: active = normalized growth mostly below about 0.91 (no sharp cut-off); inconclusive = no clear call, values can overlap the other calls; inactive = mostly above about 0.92. The list shows a part of the results.

Assay: chemical genetic growth profiling, strain panel (AID 1159580);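 also: tested at 20 µM; growth read once vehicle control cultures reached saturation at 30 °C; 1 = growth at the plate median or of vehicle wells; lower values mean less growth of the strain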
Details: S. cerevisiae deletion strains, growth OD

Measured: normalized growth

O=C(O)c1nc2cc(Cl)c(Cl)cc2[nH]c1=O
inactive: locus YAL013W, strain DEP1, active compounds read low 1.02 | locus YAL021C, strain ccr4, active compounds read low 0.995 | locus YAL026C, strain drs2, active compounds read low 1.03 | locus YAL030W, strain snc1, active compounds read low 1.01 | locus YBL061C, strain skt5, active compounds read low 1.01 | locus YBR009C, strain hhf1, active compounds read low 1.04 | locus YBR021W, strain FUR4, active compounds read low 1.02 | locus YBR023C, strain chs3, active compounds read low 1.03 | locus YBR171W, strain sec66, active compounds read low 1.04 | locus YBR229C, strain ROT2, active compounds read low 1.01 | locus YBR231C, strain swc5, active compounds read low 1.02 | locus YBR279W, strain paf1, active compounds read low 1.01 | locus YCL011C, strain gbp2, active compounds read low 1.02 | locus YCL016C, strain dcc1, active compounds read low 1.01 | locus YCL029C, strain bik1, active compounds read low 0.99 | locus YCL061C, strain MRC1, active compounds read low 1.03 | locus YCL069W, strain vba3, active compounds read low 1.01 | locus YCR088W, strain abp1, active compounds read low 1.01 | locus YDL005C, strain med2, active compounds read low 1.02 | locus YDL035C, strain GPR1, active compounds read low 1.01 | locus YDL040C, strain nat1, active compounds read low 0.995 | locus YDL074C, strain BRE1, active compounds read low 1.03 | locus YDL101C, strain DUN1, active compounds read low 1.02 | locus YDL134C, strain PPH21, active compounds read low 1 | locus YDL185W, strain tfp1, active compounds read low 0.956 | locus YDL192W, strain arf1, active compounds read low 0.993 | locus YDR001C, strain nth1, active compounds read low 1.01 | locus YDR069C, strain doa4, active compounds read low 1.04 | locus YDR101C, strain arx1, active compounds read low 1.01 | locus YDR137W, strain rgp1, active compounds read low 0.974 | locus YDR150W, strain NUM1, active compounds read low 0.978 | locus YDR159W, strain sac3, active compounds read low 1.01 | locus YDR162C, strain NBP2, active compounds read low 1.03 | locus YDR195W, strain ref2 1.04 | locus YDR297W, strain sur2, active compounds read low 1.01 | locus YDR318W, strain mcm21, active compounds read low 0.994 | locus YDR334W, strain swr1, active compounds read low 1.02 | locus YDR335W, strain msn5, active compounds read low 1.02 | locus YDR388W, active compounds read low 1.01 | locus YDR392W, strain spt3, active compounds read low 0.968 | locus YDR502C, strain sam2, active compounds read low 1.01 | locus YEL003W, strain gim4, active compounds read low 1.03 | locus YEL037C, strain rad23, active compounds read low 1.02 | locus YEL061C, strain CIN8 (second series), active compounds read low 1.02 | locus YEL061C, strain CIN8, active compounds read low 0.998 | locus YER015W, strain faa2, active compounds read low 1.01 | locus YER016W, strain bim1, active compounds read low 1.01 | locus YER110C, active compounds read low 0.992 | locus YER111C, strain swi4, active compounds read low 1.03 | locus YER155C, strain BEM2 (second series), active compounds read low 1.03 | locus YER155C, strain BEM2, active compounds read low 0.996 | locus YER167W, strain BCK2, active compounds read low 1 | locus YFR010W, strain ubp6, active compounds read low 1.03 | locus YGL078C, strain dbp3, active compounds read low 0.992 | locus YGL086W, strain mad1, active compounds read low 0.979 | locus YGL167C, strain pmr1, active compounds read low 1.01 | locus YGL173C, strain kem1, active compounds read low 1.02 | locus YGL227W, strain vid30, active compounds read low 1.02 | locus YGL240W, strain doc1, active compounds read low 1.03 | locus YGL248W, strain PDE1, active compounds read low 1.01 | locus YGL253W, strain hxk2, active compounds read low 1.03 | locus YGR078C, strain PAC10, active compounds read low 1.03 | locus YGR135W, strain pre9, active compounds read low 1.02 | locus YGR229C, strain SMI1, active compounds read low 1.07 | locus YGR252W, strain gcn5, active compounds read low 1 | locus YHR013C, strain ard1, active compounds read low 0.994 | locus YHR027C, strain rpn1, active compounds read low 1.02 | locus YHR030C, strain SLT2, active compounds read low 0.995 and 0.994 | locus YHR079C, strain IRE1 (second series), active compounds read low 0.997 | locus YHR079C, strain IRE1, active compounds read low 0.999 | locus YHR094C, strain hxt1, active compounds read low 0.983 | locus YHR129C, strain ARP1, active compounds read low 1.01 | locus YHR142W, strain chs7, active compounds read low 0.984 | locus YHR200W, strain rpn10, active compounds read low 0.99 | locus YIL066C, strain RNR3, active compounds read low 1 | locus YIL073C, strain SPO22, active compounds read low 0.946 | locus YIR030C, strain dcg1, active compounds read low 0.992 | locus YJL092W, strain hpr5, active compounds read low 1.02 | locus YJL095W, strain BCK1 (second series), active compounds read low 1 | locus YJL095W, strain BCK1, active compounds read low 1.05 and 0.986 | locus YJL115W, strain asf1, active compounds read low 1.02 | locus YJL129C, strain trk1, active compounds read low 1.01 | locus YJL134W, strain LCB3, active compounds read low 0.994 | locus YJL154C, strain vps35, active compounds read low 1 | locus YJL164C, strain tpk1, active compounds read low 0.999 | locus YJL166W, strain qcr8, active compounds read low 1.02 | locus YJL168C, strain set2, active compounds read low 1.01 | locus YJL187C, strain SWE1 (second series), active compounds read low 1.01 | locus YJL187C, strain SWE1, active compounds read low 1.02 | locus YJR043C, strain POL32, active compounds read low 1.02 | locus YJR066W, strain TOR1, active compounds read low 0.985
